Source: PubChem BioAssay AID457 (Sanford-Burnham Center for Chemical Genomics, 2006)
Among all 10,000 compounds or so, about 20 (0.2%) were called active. How the calls were made is not given here. Not all results are given here.

assay: boosters of cytokine-driven VCAM-1 levels – imaging, high-content imaging, pooled HUVEC, TNFa stimulus (AID 457); settings: TNFa-induced VCAM-1 immunofluorescence imaging; concentration not given here

augmentation, inactive:
COCCNC(=O)CN1CCN(C(c2ccccc2)c2ccccc2)CC1
Cc1ccc(CN2CCN(C(=O)C3CCC3)CC2)cc1
Cc1cc(NC(=O)CCOc2ccccc2)no1
COc1ccc(N2C(=O)C3CCCN3C2c2ccc(F)cc2)cc1Cl (configuration not stated)
O=c1c2cnn(-c3ccccc3)c2ncn1/N=C/c1ccncc1
COC(=O)c1[nH]c2ccc(C)cc2c1NC(=O)CN1CCN(C(=O)c2ccccc2)CC1
CC1Cc2cc(/C(O)=C3/C(=O)C(=O)N(CCN4CCOCC4)C3c3cccc(O)c3)ccc2O1 (configuration not stated)
Clc1ccc(-c2nnc3sc(-c4ccc(Br)o4)nn23)cc1
CCCCN(CCCNC(=O)C1CCN(S(=O)(=O)CC)CC1)c1ccccc1
CS(=O)(=O)N(CC(=O)N1CCN(c2cccc(Cl)c2)CC1)C1CCCCC1
CC1CCN(CCCNC(=O)c2coc3nc4ccccc4nc23)CC1
COc1ccc(-c2nnc(SCC#N)o2)cc1
O=C(CSc1nnnn1-c1ccc2c(c1)OCO2)NCc1cccs1
CCOC(=O)N1CCN(C(=O)c2csc3c2CCCCC3)CC1
Cc1cccc(-n2ncc3c(NCc4ccccn4)ncnc32)c1
CCCN(CCC)C(=O)c1c(C)[nH]c(C(=O)OCC)c1C
CCOC(=O)c1ccc2nc(C)c3c(c2c1)OC(C)C3 (configuration not stated)
Cc1c(NC(=O)C2CCCNC2=O)c(=O)n(-c2ccccc2)n1C (configuration not stated)
O=C1CC(c2ccccc2)Cc2nc(N3CCc4ccccc43)ncc21 (configuration not stated)
CC(=O)N1CCN(c2ccc(S(=O)(=O)N3CCCCC3)cn2)CC1
COc1cc(OC)cc(-c2nc3cc(C)ccc3o2)c1
CC1CN(C(=O)CSc2nnc(-c3ccc(Cl)cc3)n2C)CC(C)O1 (configuration not stated)
CCCOc1ccccc1NC(=O)c1ccc(N)cc1
C=CCSc1ncccc1C(=O)O
CCN(CCNC(=O)C1CCN(S(=O)(=O)CC)CC1)c1ccccc1
Cc1oc2cc3c(C(=O)OCCN(C)C)c(C)oc3cc2c1C(=O)OCCN(C)C
Cc1nc(CNS(=O)(=O)c2cccc(F)c2)cs1
CCN(CC)c1ccc2c(c1)CCCN2
Cc1onc(-c2ccccc2)c1C(=O)N1CCCSC1=Nc1ccccc1
COCCN1CCN(c2c(C)c(C)nc3cc(-c4cccc(OC)c4)nn23)CC1
C=CCN1C(=O)C2(/C(=C(\O)c3ccc4c(c3)OCCO4)C(=O)C(=O)N2CCCOC)c2ccccc21 (configuration not stated)
C=CCOc1nc(N2CCCC2)nc(N2CCCC2)n1
